From PubChem BioAssay
DT40 TDP1 CPT = qHTS for Inhibitors of human tyrosyl-DNA phosphodiesterase 1 (TDP1): qHTS in cells in presence of CPT | chicken DT40 Tdp1-/-;hTDP1 cells + 20 nM CPT, ATP luminescence, 48 h | hit rate 12% among 420,000 | Potency, µM (doses to about 46.2 µM), inactives show at the highest dose activity change, negative = growth inhibition, usual class: inhibitors; further: nearly all actives have a fitted effect of over 55% in size
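Chicken DT40 Tdp1-/- cells complemented with human TDP1, 400 cells/well, exposed to compounds plus 20 nM camptothecin for at least 48 h at 37 C; viability read as ATP content by CellTiter-Glo luminescence.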
RORgamma inh = qHTS for inhibitors of ROR gamma transcriptional activity. AID 2551, 2010. Drosophila S2 Gal4-RORgamma UAS-luciferase reporter, 20 h. Nuclear receptor ROR-gamma (Mus musculus), P51450. Potency, µM (series often up to 53.6 µM), for the others: at the top dose activity change, negative = inhibition, usual class: inhibitors. hit rate 5.4% among 310,000; further: nearly all actives have a fitted effect of over 60% in size
Target sequence (P51450 whole entry, looked up, the tested form may be a part): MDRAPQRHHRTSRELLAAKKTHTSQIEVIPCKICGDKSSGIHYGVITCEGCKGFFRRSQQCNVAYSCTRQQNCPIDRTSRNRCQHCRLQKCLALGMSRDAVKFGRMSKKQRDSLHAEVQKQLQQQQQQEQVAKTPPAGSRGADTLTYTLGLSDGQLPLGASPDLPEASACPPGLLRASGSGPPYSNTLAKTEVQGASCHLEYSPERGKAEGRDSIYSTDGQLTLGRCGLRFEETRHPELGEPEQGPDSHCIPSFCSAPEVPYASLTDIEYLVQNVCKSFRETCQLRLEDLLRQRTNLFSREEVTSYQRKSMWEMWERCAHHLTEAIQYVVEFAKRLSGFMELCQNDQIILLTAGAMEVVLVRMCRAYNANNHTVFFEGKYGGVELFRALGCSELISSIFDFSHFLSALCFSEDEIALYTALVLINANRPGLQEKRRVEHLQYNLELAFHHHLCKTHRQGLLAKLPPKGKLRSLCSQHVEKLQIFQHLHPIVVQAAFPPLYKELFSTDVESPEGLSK
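Using a luciferase readout, inhibitors were identified by reduced reporter activity in Drosophila cells coexpressing a copper-inducible Gal4–ROR gamma fusion and UAS-driven Photinus luciferase, incubated 20 hr after 700 uM copper sulfate.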
TDP1 block = qHTS Assay for Inhibitors of Tyrosyl-DNA Phosphodiesterase (TDP1); recombinant TDP1, AlphaScreen DNA substrate cleavage; Potency, µM (titrated, usually from 130 µM), inactives show at the highest dose activity change, negative = inhibition, hits mostly inhibitors; hit rate 0.28% among 350,000; AID 485290, 2010; further: nearly all actives have a fitted effect of over 40% in size
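Here, a 5' biotin and 3' phosphotyrosine-FITC DNA oligonucleotide reports Tdp1 activity: intact substrate bridges AlphaScreen beads, while cleavage leaves a 3' phosphate and drops signal. All incubations at room temperature.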
Gal4-VP16 FLuc = VP16 counterscreen qHTS for inhibitors of ROR gamma transcriptional activity. Drosophila S2 Gal4-VP16 UAS-luciferase, luminescence, 20 h. hit rate 3.5% among 310,000. Potency, µM (top dose mostly 53.6 µM), for inactives: at the highest dose activity, negative = inhibition, actives largely listed as inhibitors;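 further: Gal4-VP16 expression switched on by copper sulfate through the metallothionein promoter; nearly all actives have a fitted effect of over 50% in size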
DT40 TDP1 no CPT = qHTS for Inhibitors of human tyrosyl-DNA phosphodiesterase 1 (TDP1): qHTS in cells in absence of CPT; DT40 Tdp1-/- hTDP1 cells, no CPT, ATP luminescence, 48 h; Potency, µM (highest dose often 46.2 µM), without a hit: top-dose activity change, negative = growth inhibition, usual class: inhibitors; hit rate 15% among 420,000; further: nearly all actives have a fitted effect of over 55% in size
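DT40 Tdp1-/-;hTDP1 cells, no CPT (DMSO vehicle only), 400 cells/well; compounds pin-transferred; ≥48 hr, 37 °C; CellTiter-Glo 30 min RT dark, luminescence read.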
* = called active by the depositor; u = inconclusive; x = no result shown; [ ] = dose if it differs, or a comment. In the library only some 19% were active in any assay of this set; here they are far more common. The call rests on the fitted dose curve; in most records, active means well fitted curve in the direction sought with a large enough effect; inconclusive means small, poorly fitted or top-dose-only effect, or another doubt; inactive means no such curve, though single readings can be large; an effect the other way counts as inactive or inconclusive. On the % scale 0 is the no-effect control and ±100 the full control effect; potency means the concentration at half of the fitted maximal effect.

SMILES | DT40 TDP1 CPT | RORgamma inh | TDP1 block | Gal4-VP16 FLuc | DT40 TDP1 no CPT
CN(C)/C=C(\C(=O)c1ccccc1)c1nnnn1-c1ccccc1 | 10% | 9% | 3% | -5% | -16%
N/C(=N\OC(=O)c1cccc(Cl)c1)c1ccncc1 | -8% | -2% | x | -21% | -13%
O=C(CCN1C(=O)/C(=C\c2ccccc2)SC1=S)NNC(=O)c1cccnc1 | u | 104% | 3% | -23% | u
Cc1nn(Cc2ccccc2Cl)c(C)c1NC(=O)c1noc2c1CCCCC2 | u | 39% | -2% | 13% | u
Cn1c(NCCCN2CCOCC2)nc2c1c(=O)n(Cc1ccc(Cl)cc1Cl)c(=O)n2C | 23µM* | 12% | 5% | 1% | u
Cc1ccc(NC=C(S(=O)(=O)c2ccccc2)S(=O)(=O)c2ccccc2)c(C)c1 | u | 1% | 6% | 13% | 21µM*
CC(C)CC(c1nnnn1Cc1ccco1)N1CCN(c2cccc(Cl)c2)CC1 (stereo not given) | u | 34% | -4% | 6% | 16µM*
O=C(Nc1ccc(F)cc1)Nc1nnc(Cc2ccccc2F)s1 | 16µM* | -6%[1.91 µM] | x | 28% | 13µM*
COc1ccc2c(c1OC)OCC2C (stereo not given) | u | x | x | x | 18µM*
CCOC(=O)c1c(NC(=S)N2CCOCC2)sc(C)c1C | -20% | 1% | 1% | 0% | -25%
CC(=O)c1cccc(NC(=O)c2oc(=O)c3ccccc3c2-c2ccccc2)c1 | -15% | x | 9% | x | -17%
COC(=O)c1ccc(/C=C2\CCn3c2nc2cc(C(=O)O)ccc2c3=O)cc1 | u | -2% | x | -11% | -28%
CCOC(=O)CN1C2=NCCCN2c2ccccc21 | 4% | 4% | -5% | 3% | 2%
COc1ccc(NC(=O)CCN2CCN(S(=O)(=O)c3ccc(F)cc3)CC2)cc1 | -18% | -6% | 0% | -1% | 2%
Cc1cc2n(n1)SC(Nc1ccc(F)c(Cl)c1)N2 (stereo not given) | -11% | 0.63µM* | 0% | 1.1µM* | -5%
Clc1ccc(-c2nc3ccccn3c2CN2CCCCC2)cc1 | u | 18µM* | 4% | -5% | u
COc1ccccc1CNC(=O)Cc1c[nH]c2ccccc12 | 9% | -4% | 5% | -5% | -15%
O=c1[nH]c(COc2ccc(Cl)cc2Cl)nc2ccccc12 | -15% | -3% | 1% | -7% | 4%
CCOC(=O)/C(C#N)=C/c1cn(CCOc2ccc(OC)cc2)c2ccccc12 | 15µM* | 24% | -1% | -8% | u
CCOC(=O)c1cc(NC(=O)Nc2ccc(OC)c(OC)c2)c(C)nc1C | -27% | -1% | 11% | 6% | u
CCN1CCN(Cc2ccc(NC(=O)c3cc(NC(=O)c4cc5cccc(OC)c5o4)cc(OC)c3)cc2C(F)(F)F)CC1 | 5.8µM* | u | 6% | u | 4.6µM*
COc1cc2c(cc1OC)CN(C(=O)CSc1ccc(F)cc1)CC2 | u | x | 0% | x | u
Nc1cccc2nc3ccccc3cc12 | 6.5µM* | 14µM* | -5% | u | u
COc1ccc(CCn2c(=S)[nH]c(=O)c3cccnc32)cc1OC | 0.22µM* | x | x | x | 0.1µM*
CC(=O)C1=CCC(c2ccc(Cl)c(Cl)c2)N(S(=O)(=O)c2ccc(C)cc2)C1 (stereo not given) | u | x | x | x | 15µM*
COc1ccccc1Nc1nn2c(=O)c3ccc(C(=O)NCc4cccnc4)cc3nc2s1 | x | 0% | x | 0% | x
CCCCOc1ccccc1NC(=O)Cn1c(-c2cncs2)nc2ccccc21 | 23µM* | x | 6% | x | u
